Screening results as filed in PubChem BioAssay.
Pf Dd2 growth: inhibitors of Plasmodium falciparum Dd2 growth | P. falciparum Dd2 growth, SYBR Green, 72 h | Potency, µM (series often up to 28.9 µM), for inactives: top-dose activity, negative = inhibition, hits mostly inhibitors | hit rate 4.3% among 120,000 | AID 1347417; active = well fitted inhibition curve with a large enough effect;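 note: plate controls were DMSO vehicle for no effect and reference drug for full effect; nearly all actives have a fitted effect of over 65% in size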
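Readout: SYBR Green fluorescence, 485 nm excitation, 535 nm emission, after ~16 h lysis at 37C. Before that, Dd2-infected red cells (2.5% hematocrit) grew 72 h with compound, 29 uM top final concentration.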
* marks the source's active call; other numbers are inactive results; i = inactive; [ ] = dose if it differs, or a comment. Shown is part of a subset that was picked to be rich in hits. Potency is the fitted concentration of half-maximal effect.

SMILES	Pf Dd2 growth
O=C1Nc2ccccc2C12CN([S+](=O)([O-])c1ccccc1)C2	-9%
O=C(c1ccc(NCc2ccncc2)cc1)N1CCCC2(CCNCC2)CC1	-13%
N#CC1=C(N)N(c2cccc(Cl)c2)C2=C(C(=O)CCC2)C1c1cc(CN2CCOCC2)cs1 (stereo not drawn)	10µM*
O=C1N(Cc2ccccc2)CCOC12CCN(Cc1cc(F)ccc1F)CC2	i
COc1ccccc1/C=C/CN1CCNC(=O)C1CC(=O)NCc1ccon1 (stereo not drawn)	9%
Cc1ccccc1C(=O)N1CC(c2nnc(-c3ccncc3)o2)C2(CCOCC2)C1 (stereo not drawn)	8%
CCOC(=O)c1c(NC(=O)CS(=O)(=O)c2ccc(C)cc2)sc2c1CCCCC2	43%
CC(CCc1ccccc1)NC(=O)CC(c1cccc2c1OCO2)c1c[nH]c2ccccc12 (stereo not drawn)	-15%
O=C(c1ccc(Cl)cc1)N1CCOC(CN(C(=O)c2ccc(F)cc2)C2CCCC2)C1 (stereo not drawn)	-2%
O=C1CCN(C(=O)C2CCN(C(=O)C3CCC3)CC2)CCCCCCN1	-17%
CC[C@H]1CN(C(=O)Nc2cccc(C(F)(F)F)c2)CC[C@H]1CC(=O)NCc1ccc(OC)c(OC)c1	7%
CC(=O)NCCCC(=O)N1CCOC2(CCN(C(=O)c3c(C)noc3C)CC2)C1	18%
Cc1noc([C@H]2CCN(Cc3scnc3C)C[C@H]2NC(=O)C2CC2)n1	31%[5.79 µM]
COc1ccc(C2Cn3cnc(C(=O)N4CCC(C(=O)Nc5cccc(Cl)c5)CC4)c3CO2)cc1 (stereo not drawn)	-22%
Cc1cnc(C2CCC2)n1CC1CCN(C(=O)Cc2cccnc2)CC1	4%
CCCOc1ccc(C(=O)NCC(c2ccc(OC)cc2)N2CCCCC2)cc1 (stereo not drawn)	-25%
O=C(c1cncc(N2CCCC(CCc3cccc(F)c3)C2)n1)N1CCCCC1 (stereo not drawn)	11µM*
Cc1c(C(=O)OC2CCCC2)[nH]c2c1C(=O)CC(c1ccc(C(C)(C)C)cc1)C2 (stereo not drawn)	-18%
CN1CCCC2(C1)CN(C)c1ccc(C(=O)NCCc3ccccc3)cc12 (stereo not drawn)	-27%[44.1 µM]
O=C(c1ccccc1)N1CCN(CCc2ccccn2)CC1	26%
C#CCNC(=O)c1nc(-c2cccnc2)c2cnccn12	i
COc1cccc(CN2CC[C@H]3COC(=O)N3c3ccc(OC)cc3C2)c1	11%[44.1 µM]
O=C1CCCN1CCCN1C(=O)[C@@H]2C[C@@H](O)CN2C2(CN(Cc3ccoc3)C2)C1=O	9%[44.1 µM]
CC1CCCCN1C(=O)CSc1n[nH]c(-c2ccccc2Cl)n1 (stereo not drawn)	8%
CCn1nccc1C(=O)NCCn1ccn2nc(-c3ccc(C)c(C)c3)cc2c1=O	7.9µM*
SMILES	Pf Dd2 growth
O=C(NC1CCN(c2cnn(Cc3ccccc3)c(=O)c2)CC1)c1ccsc1	10µM*
CCOC(=O)C1CCCN(C(=O)C2CC(c3ccc(CC)cc3)CN(C(=O)c3ccoc3)C2)C1 (stereo not drawn)	1.1µM*
CCCNC(=O)N(C1CCOCC1)C1CCN(S(=O)(=O)c2cn(C)cn2)CC1	-1%
Cc1nc2ncnn2c(C)c1CCC(=O)N1CCN(c2ccc(F)cc2)CC1	5%
CN1CCC(N[C@@H]2CO[C@H](CNC(=O)Nc3ccccc3)[C@H]2O)CC1	19%[44.1 µM]
COc1ccc(C(=O)N2CCCC(c3nc(C4CCOCC4)no3)C2)cc1OC (stereo not drawn)	52%
O=C1CC(c2ccccc2)N(Cc2ccc3[nH]ccc3c2)CCCCCN1 (stereo not drawn)	7.9µM*
Cc1cnc(CC2CCCNC2)n1Cc1ccc(F)cc1 (stereo not drawn)	-26%
Cc1cccc(C)c1OCC(=O)N(Cc1ccco1)Cc1ccco1	14%
CCNC(=O)N1C[C@@H](Oc2cccnc2)C[C@H]1C(=O)N1CCCC1	-15%
Cc1nnc(N2CCC(C(=O)NCc3cccc(Cl)c3)CC2)c2nn(-c3ccccc3)c(C)c12	-1%
CCc1ccccc1N(C)C(=O)Nc1cn(CC(C)C)c(=O)c2ccccc12	8.9µM*
Cc1cn(CC(=O)NC2CCOC3(CCOCC3)C2)c(=O)[nH]c1=O (stereo not drawn)	5%
Cc1cc(F)ccc1OC1CN(Cc2ccc(C#N)cc2)C1	i
O=c1c2cc(-c3ccc(F)cc3)nn2ccn1CC(O)c1ccc(F)cc1 (stereo not drawn)	i
Cc1ccccc1OCCn1cc(C(=O)c2ccco2)c2ccccc21	1.3µM*
CN(C)c1nc2c(c(=O)[nH]1)CCN(Cc1cccc(F)c1F)CC2	i[5.79 µM]
COc1ccc(-c2nnc3n2CCN(C(=O)Nc2ccc(Cl)cc2)C3)cc1	i
COc1ccc2cc1Nc1ccc(cc1)C[C@H](NCC1CC1)C(=O)N(C)[C@@H](C(=O)Nc1ccccc1)C2	4µM*
Cc1ccc(NC(=O)c2c(NC(=O)Cc3ccccc3)sc3c2CCC3)cc1	32%
Cc1ccccc1S(=O)(=O)N1CCCC(CCC(=O)Nc2cccc(Cl)c2)C1 (stereo not drawn)	13µM*
COc1ccccc1N1CCN(Cc2ccc(=O)n(C)c2)CC1	4%
COCc1nc(C2CCN(C(=O)C3CCCC3)C2)no1 (stereo not drawn)	12%
CCCS(=O)(=O)N1CC[C@@H]2COCCN(Cc3ccccc3)[C@@H]2C1	-18%
COc1ccccc1CN1CCC2(CC1)OC(=O)N(Cc1csc(C)n1)C2(C)c1ccccc1 (stereo not drawn)	i
SMILES	Pf Dd2 growth
COc1ccc2nc3sc(C(=O)Nc4ccccc4F)cc3cc2c1	9%
CCOC(=O)C1=CN(CC(=O)Nc2ccc(C(F)(F)F)cc2)S(=O)(=O)N=C1C	45%
COc1ccc2cc1Nc1ccc(cc1)C[C@H](NCc1cccc(O)c1)C(=O)N(C)[C@@H](C(=O)Nc1ccccc1)C2	4.5µM*
CN1CCN(C(=O)c2ccc3c(c2)N(Cc2c(F)cccc2Cl)C(=O)c2ccccc2S3)CC1	0.2µM*
Cc1ccc(NC(=O)C2CCCN(S(=O)(=O)c3ccc(F)cc3)C2)cc1 (stereo not drawn)	i
Cc1noc2c(NCCN3CCOCC3)cc(-c3ccc(Cl)cc3)nc12	-13%[44.1 µM]
CCN(CC)CCNC(=O)c1ccc2c(c1)N(Cc1ccccc1)C(=O)c1ccccc1S2=O (stereo not drawn)	i
Cn1c(C(=O)NCc2ccoc2)nc2nc(-c3ccccc3)c(Cl)cc21	-5%[44.1 µM]
O=C(C1CCCC1)N1CC2(CCCN2Cc2cccnc2)Cc2ccccc21 (stereo not drawn)	11µM*
O=C(Nc1cccc(-c2cccc(Cl)c2)c1)C1CCN(Cc2cccc(O)c2)CC1	4µM*
CCN1c2cc(C(=O)Nc3cccc(OC)c3)ccc2C(=O)N2CCCCCC21 (stereo not drawn)	i
CCOC(=O)c1sc(NC(=O)c2nc3nc(C)cc(C(F)F)n3n2)c(C(=O)OC)c1C	-32%
O=C1Nc2ccccc2CC12CCCN2CC1CCCCC1 (stereo not drawn)	7.1µM*
O=C1CN(C(=O)CCC(=O)N2CCC(CCOc3ccccc3F)C2)c2ccccc2N1 (stereo not drawn)	i
Cc1nc(CNC(=O)c2csc(-c3ccc(C(F)(F)F)cc3)n2)no1	2%
COc1ccc(-c2cc3nc4c(c(=O)n3[nH]2)CN(C(=O)Cc2ccc(NC(C)=O)cc2)CC4)cc1	-12%[5.79 µM]
Cn1ncc2c(C(=O)NC3CC3)cc(-c3cccc(C(F)(F)F)c3)nc21	-22%
